The text below walks through data of PubChem BioAssay AID1508622 (National Center for Advancing Translational Sciences (NCATS), 2021).

Calls of active or inactive are those of the source. The call rests on the fitted dose curve; in most records, active means well fitted activation curve with a large enough effect; inconclusive means small, poorly fitted or top-dose-only effect; inactive means no such curve, though single readings can be large or run the other way.
Potency means the concentration at half of the fitted maximal effect.

A short description of this assay: Confirmatory qHTS for Identification of Small Molecule Activators of Huntingtin-Antisense Promoter Activity. Conditions: HEK293 HTT-AS promoter firefly luciferase reporter, 24 h; series mostly up to 57.5 µM; activity change, positive = activation: at the top concentration. A digest of the protocol: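 HEK293 luciferase reporter cells, 2,500/well, cultured 24 h, then exposed to compounds at up to 57.5 uM final for 24 h at 37C. Firefly luciferase luminescence read; normalized to vehicle (0%) and zero RLU (-100%).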
For orientation: Quantitative high-throughput screening tests each substance at several concentrations.
On to `Cc1ccccc1C(=O)Nc1nc(-c2ccc(Br)cc2)ns1`, for which the “activity change, positive = activation” value is -93.2% (inactive).
For the compound `CN(C)c1ccc(C(=O)NCCCCCCC(=O)NO)cc1`, the Potency is 30.1 µM (active).
With `COc1ccc(C2=CC(c3ccccc3Cl)n3nc(-c4ccc(Cl)cc4)nc3N2)cc1` (stereo not given), the “activity change, positive = activation” value is -11.4% (inactive).
For the compound `Cc1cc(C)cc(NC(=O)Nc2cccs2)c1`, the Potency is 3.38 µM (active).
With `O=C(Cn1cc(S(=O)(=O)Cc2ccccc2Cl)c2ccccc21)Nc1cccc(C(F)(F)F)c1`, the “activity change, positive = activation” value was -23.9% (inactive).
As to `Cc1oc(-c2ccc(C(=O)NCc3ccccc3F)cc2)nc1COc1ccccc1`, the “activity change, positive = activation” value was -31% (inactive).
Still for that read-out and setting: with `O=C(NCC(c1ccc2c(c1)OCO2)N1CCN(c2ccc(F)cc2)CC1)c1cccc([N+](=O)[O-])c1` (stereo not given) the figure was -46.7% (inactive); with `Cn1c(NCCN(CCO)CCCc2ccc([N+](=O)[O-])cc2)cc(=O)n(C)c1=O`, -9.85% (inactive); with `Cc1cccc2sc(N3CCN(C(=O)CS(=O)(=O)c4ccc(F)cc4)CC3)nc12`, -37% (inactive).
On to `Cc1ccc(Nc2ccc(N3CCN(C(=O)c4ccc([N+](=O)[O-])cc4Cl)CC3)nn2)cc1`, for which the “activity change, positive = activation” value is -30% (inactive).
On the same count and under the same terms, with `COc1cccc(C(=O)Nc2ccc(S(=O)(=O)N(Cc3ccccc3)c3ccccc3)cc2)c1` the figure was -26.8% (inactive); with `CSc1ccc(CCNC(=O)C2CCCN(S(=O)(=O)N(C)c3ccc(F)cc3)C2)cc1` (stereo not given), -67.7% (inactive).
Consider `CCOC(=O)c1cccc(NC(=O)CCn2c(-c3ccc(F)cc3)cc(C(=O)OCC)c2C)c1`, for which the “activity change, positive = activation” value was -25% (inactive).
On the same count and under the same terms, the value for `COc1cccc(NC(=O)/C(C#N)=C\c2cn(Cc3ccc(C)cc3)c3ccccc23)c1` was -35.9% (inactive); that for `C=Cc1ccc(Cn2c(C(=O)O)c(CNCc3ccccc3)c3ccc(C)cc32)cc1` was -49% (inactive).
